Screening data as filed in PubChem BioAssay.
Shown are actives, neighbours in structure and some others; about 2.5% of the full set was active somewhere.
Vaccinia Venus = inhibitors of vaccinia virus (Venus reporter) | Potency, µM (titrated, usually from 36.5 µM), actives largely listed as inhibitors | 330,000 tested, 0.46% active | Vaccinia virus Venus reporter expression, fluorescence | AID 720580; calls by dose curve; tested in A549 cells; further: nearly all actives have a fitted effect of over 30% in size
Lassa entry inh = inhibitors of Lassa virus binding or cell entry; Lassa virus pseudotype entry inhibition, cell reporter; Potency, µM (titrated, usually from 37.9 µM), hits mostly inhibitors; 300,000 tested, 1.2% active; AID 540256; calls by dose curve; tested in HEK293 cells; further: nearly all actives have a fitted effect of over 50% in size
VACV mCherry inh = inhibitors of vaccinia virus infection (mCherry reporter signal). Vaccinia virus mCherry reporter infection, fluorescence. Potency, µM (titrated, usually from 36.5 µM), hits mostly inhibitors. 310,000 tested, 0.63% active; calls by dose curve; tested in A549 cells; further: nearly all actives have a fitted effect of over 35% in size
MARV entry inh = blocks Marburg virus binding to or entry into cells. Marburg virus pseudotyped entry inhibition, cell reporter. Potency, µM (highest dose often 37.8 µM), most hits filed as inhibitors. 300,000 tested, 1.8% active. AID 540276; calls by dose curve; tested in HEK293 cells
Numbers stand for hits; . = inactive; ? = inconclusive; / = no result given; ! = not active in a repeat; [ ] = dose if it differs, or a comment.

SMILES | Vaccinia Venus | Lassa entry inh | VACV mCherry inh | MARV entry inh
O=C(Nc1cccc(S(=O)(=O)C(F)F)c1)c1ccc(Cl)c(S(=O)(=O)N2CCOCC2)c1 | ? | ? | . | 10µM!
CC1(C)[C@H]2CC[C@]1(C)[C@H](OC(=O)CC(=O)O)C2 | / | / | / | .
CC(C)(C)NC(=O)CCN(/N=C/c1ccc([N+](=O)[O-])o1)C1=NS(=O)(=O)c2ccccc21 | 10µM | . | ? | ?
Cn1c2ccccc2c2c(C(=O)N3CCN(c4cccc(Cl)c4)CC3)cn(C3CCCCC3)c(=O)c21 | . | ? | . | 7.08µM
O=C(N[C@@H]1c2ccccc2C2(CCN(C(=O)c3cc4ccccc4oc3=O)CC2)[C@H]1O)c1cccnc1 | . | / | . | /
CC(C)c1c(C(=O)N2CCN(CCO)CC2)cnn1-c1nccc(-c2cccs2)n1 | . | / | . | /
Cc1ccc(-c2nc(=S)c3c(n2Cc2ccco2)CC(C)(C)OC3)cc1 | / | . | / | 13µM
O=C(c1n[nH]c2c1CCCC2)N1CCOc2ccc(C(O)C(c3ccccc3)c3ccccc3)cc2C1 (stereo not drawn) | . | / | . | /
O=C(/C=C/Nc1ccc(F)cc1F)c1ccco1 | . | ? | . | ?
CCOc1cc(CNCCCN2CCOCC2)ccc1OCC(=O)Nc1cccc2ccccc12 | / | 15µM | / | ?
COc1nc(C)ccc1-c1noc(-c2cccs2)n1 | .[7.34 µM] | . | .[7.34 µM] | 11.2µM
C/C(=N\NC(=O)c1ccccc1OCCOc1ccccc1)c1ccccc1F | . | ? | ? | 11µM
COc1ccc(-n2cc(-c3ccc(C)cc3)[n+]3c2SCC3)cc1 | . | ? | . | 1.3µM
O=C1CCCC2=C1C(c1ccncc1)c1c(nc(SCc3ccccc3Cl)[nH]c1=O)N2 (stereo not drawn) | . | ? | / | 10µM
CCOc1ccc(/C=C/C(=O)Nc2ccc(C(N)=O)cc2)cc1OC | . | . | . | ?
c1cc2c(cc1NC1=NCCO1)CCCC2 | 4µM | . | ? | ?
O=C(Cc1ccccc1)Nc1ccc(NC(=O)c2ccccc2)nc1 | . | . | . | ?
CC(=O)/C=C/c1ccc2c(c1)S(=O)(=O)N(C1CCCC1)[C@H]2CC(C)=O | . | / | . | /
O=C(/C=C/Nc1ccc(F)cc1F)c1ccc(Br)cc1 | . | 7.08µM | . | ?
Cc1ccccc1-n1nnnc1SCc1csc(-c2ccccc2)n1 | / | 13µM | / | ?
Cc1cc(C)nc(SCc2nnc(SCC(=O)Nc3nc(-c4ccccc4)cs3)n2C)n1 | . | . | . | .
Cc1cc[n+](CCC2CCCCC2)c2ccccc12 | . | / | ? | /
CN(C)c1ccc(C2NC(=O)c3ccccc3N2)cc1 (stereo not drawn) | ? | ? | . | 10µM
CN(C)c1ccc(C(=O)OCc2ccccc2)cc1 | . | ? | . | .
COc1ccc(-c2nc3cc(C)ccc3cc2CN(C(=O)c2ccc(C)s2)C2CC2)cc1OC | . | / | . | /
SMILES | Vaccinia Venus | Lassa entry inh | VACV mCherry inh | MARV entry inh
CN(C)c1ccc(N=Nc2ccc(/C=C/c3ccnc4ccccc34)cc2)cc1 | . | / | . | /
CN(CCO)C(=O)c1cn(C2CCN(Cc3c(F)cccc3Cl)CC2)nn1 | . | / | . | /
CC1=CC(O)=NS(=O)(=O)O1 | . | / | . | /
CCC(C)n1c(=O)c(C(=O)Nc2ccccc2S(N)(=O)=O)c(O)c2ccccc21 (stereo not drawn) | ? | ? | 13µM | ?
NNC(=O)C1=NN=C(C23CC4CC(CC(C4)C2)C3)C1 | / | / | / | .
CCOc1ccc(-n2c(C)nc3cc(C(=O)NCC4CCCO4)ccc32)cc1 (stereo not drawn) | . | 5µM | . | ?
CC(C)CN(C(=O)COC(=O)c1ccc(Br)cc1)c1c(N)n(Cc2ccccc2)c(=O)[nH]c1=O | 13µM | ? | ? | ?
COC(=O)/C=C/c1cc(O)ccc1O | . | / | . | /
CC(=O)OC[C@H]1O[C@H](CC=NO[C@@H](C)c2cc(-c3c(C)cc(C)cc3C)no2)C=C[C@@H]1OC(C)=O | / | / | / | .
COc1ccccc1OCCCCN1CCN(C(c2ccccc2)c2ccccc2)CC1 | ? | 18µM | ? | ?
O=C(CSc1ccncc1)NCC1Cc2cccc(-c3cncnc3)c2O1 (stereo not drawn) | . | / | . | /
CC(C)c1ccc(C(C(=O)NC2CCCCC2)N(C(=O)c2csnn2)C2CC2)cc1 (stereo not drawn) | . | . | . | 6.3µM
COc1cccc(NC(=O)COC(=O)c2c3c(nc4ccccc24)CCC(C)C3)c1 (stereo not drawn) | / | 18.3µM | / | 7.3µM
CC/C(=C(\c1ccc(O)cc1)c1ccc(OCCN(C)C)cc1)c1ccccc1 | ? | / | . | /
COC(=O)C1CCCCN1Cc1ccc2c(c1)CN(Cc1cnn(-c3ccccc3)c1)CCO2 (stereo not drawn) | . | / | . | /
